Results reported in PubChem BioAssay (NCATS).
“And” between values parts separate entries of the source, which are not always exact repeats. Identical values can stand only once. Results filed as inconclusive are left out. The source made the active and inactive calls. Unless noted, calls come from the whole dose curve; as a rule, active = well fitted curve in the direction sought with a large enough effect; inconclusive = small, poorly fitted or top-dose-only effect, or another doubt; inactive = no such curve, though single readings can be large; an effect the other way counts as inactive or inconclusive.

What was measured:
[1] = Drug repurposing screens with cells derived from glioblastoma tumor samples (AID 1345199); details: GBM patient neurospheres viability, ATP luminescence, 48 h; note: nearly all actives have a fitted effect of over 40% in size; note: potency is the fitted concentration of half-maximal effect; for activity, negative = cell killing: % is set by controls: 0 for no effect and ±100 for the full control effect
Summary of the method: (§1)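 Primary testing used CD133+ neurospheres from four GBM patients, seven concentrations, 48 h exposure and ATP-based viability; confirmation added three slower-growing patient lines.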

[2] = system: astro; assay: as above; details: viability, ATP luminescence, 48 h; series mostly up to 45.9 µM
Summary of the method: as §1

[3] = target: Nuclear receptor subfamily 1 group I member 2 (Rattus norvegicus) (UniProt Q9R1A7); assay: qHTS assay for small molecule activators of the rat pregnane X receptor (rPXR) signaling pathway (AID 651751; call rule not given here; note: 0% is about no effect); details: rPXR reporter cells, luciferase (One-Glo), 24 h
[4] = qHTS assay for small molecule activators of the human pregnane X receptor (PXR) signaling pathway (AID 720659; call rule not given here; note: 0% is about no effect); details: DPX-2 HepG2 CYP3A4-luciferase, 24 h; series mostly up to 92.3 µM
[5] = qHTS assay to identify inhibitors of the type 1 interferon - major histocompatibility complex class I in skeletal muscle: Counter screen cell viability and HiBit confirmation (AID 1347412); details: iHSKM muscle cells + IFN-b, HiBiT or CellTiter-Glo, 24 h; for activity change, negative = inhibition: Viability, at 45.9 µM (top of the series); note: potency is the fitted concentration of half-maximal effect; for activity change, negative = inhibition: % is set by controls: 0 for no effect and ±100 for the full control effect; for all read-outs here: nearly all actives have a fitted effect of over 60% in size
Summary of the method: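 After 24 h with human IFN-beta (4 ng/ml) and compound titrations (top 46 uM final, 1:3, 12 points), HLA-B HiBit myoblasts were lysed for either Nano-Glo HiBiT luminescence or CellTiter Glo viability on paired plates.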

[6] = at 45.9 µM (top of the series), tumour line B
[7] = at 45.9 µM (top of the series), tumour line D
[8] = at 46.1 µM (top of the series), tumour line C

Sequence of Nuclear receptor subfamily 1 group I member 2 (Rattus norvegicus) (Q9R1A7 whole entry, looked up): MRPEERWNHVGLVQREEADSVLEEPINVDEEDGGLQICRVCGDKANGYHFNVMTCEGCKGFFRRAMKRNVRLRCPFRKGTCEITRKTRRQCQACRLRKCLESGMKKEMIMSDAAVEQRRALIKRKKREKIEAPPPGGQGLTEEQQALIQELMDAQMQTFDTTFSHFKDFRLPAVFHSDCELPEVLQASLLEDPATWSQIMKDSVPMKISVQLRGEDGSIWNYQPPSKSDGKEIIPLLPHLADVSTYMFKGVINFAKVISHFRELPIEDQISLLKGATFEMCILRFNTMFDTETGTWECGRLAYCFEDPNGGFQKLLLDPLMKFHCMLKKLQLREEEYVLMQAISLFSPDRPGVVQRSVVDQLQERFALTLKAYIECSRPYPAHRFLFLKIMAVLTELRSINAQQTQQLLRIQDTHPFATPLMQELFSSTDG

## O=CCCCC=O
[1]; [6]
  activity, negative = cell killing: -2.9% (inactive)
[1]; [7]
  activity, negative = cell killing: -3.77% (inactive)
[1]; [8]
  activity, negative = cell killing: -3.46% (inactive)
[2]
  Potency: inactive
[3]
  max response: 2.91% (inactive)
[4]
  outcome: inactive

## Cc1ccccc1
[1]; [6]
  activity, negative = cell killing: 6.08% (inactive)
[1]; [7]
  activity, negative = cell killing: -15.8% (inactive)
[1]; [8]
  activity, negative = cell killing: 2.61% (inactive)
[3]
  max response: -1.25% (inactive) and 0.145% (inactive)
[4]
  outcome: inactive

## O=C1CSC2(CCN(CCCN3c4ccccc4Sc4ccc(Cl)cc43)CC2)N1
[1]; [8]
  activity, negative = cell killing: -24.2% (inactive)
[1]; tumour line A
  Potency: 3.16 µM (active)
[1]; tumour line D
  Potency: 20 µM (active)
[2]
  Potency: 25.1 µM (active)

## CCCCCCCCCCCCCC[n+]1ccc(C)cc1
[2]
  Potency: 3.16 µM (active)

## CCCCC/C=C\C/C=C\CCCCCCCC(=O)O
[1]; [6]
  activity, negative = cell killing: -6.32% (inactive)
[1]; [7]
  activity, negative = cell killing: -10.3% (inactive)
[1]; [8]
  activity, negative = cell killing: 11.8% (inactive)
[3]
  max response: 6.19% (inactive) and -3.59% (inactive)
[4]
  outcome: inactive

## CCOc1ccc2c(c1)C(C)=CC(C)(C)N2
[1]; [8]
  activity, negative = cell killing: -10% (inactive)
[1]; tumour line A
  Potency: 39.8 µM (active)
[2]
  Potency: inactive

## COc1cc2c(cc1O)CCN[C@]21CS[C@@H]2c3c(OC(C)=O)c(C)c4c(c3[C@H](COC1=O)N1[C@@H]2[C@H]2c3c(cc(C)c(OC)c3O)C[C@@H]([C@@H]1O)N2C)OCO4
[2]
  Potency: 8.91 µM (active) and 14.1 µM (active)

## C=C[C@]1(C)C[C@@H](OC(=O)CSC(C)(C)CNC(=O)[C@H](N)C(C)C)[C@]2(C)[C@H](C)CC[C@]3(CCC(=O)[C@H]32)[C@@H](C)[C@@H]1O
[2]
  Potency: inactive

## CCCCCCCCCCCC[n+]1ccc2ccccc2c1
[2]
  Potency: 5.01 µM (active)

## CC1=C(/C=C/C(C)=C/C=C/C(C)=C/C=C/C=C(C)/C=C/C=C(C)/C=C/C2=C(C)C(=O)CCC2(C)C)C(C)(C)CCC1=O
[1]; [6]
  activity, negative = cell killing: -0.298% (inactive)
[1]; [7]
  activity, negative = cell killing: 9.62% (inactive)
[1]; [8]
  activity, negative = cell killing: -24.8% (inactive)
[2]
  Potency: inactive

## C[C@@H]1CCN(C(=O)CC#N)C[C@@H]1N(C)c1ncnc2[nH]ccc12
[5]
  activity change, negative = inhibition: -5.51% (inactive)

## CCCCCCCC/C=C\CCCCCCCC(=O)O
[1]; [6]
  activity, negative = cell killing: 3.38% (inactive)
[1]; [7]
  activity, negative = cell killing: -14.1% (inactive)
[1]; [8]
  activity, negative = cell killing: 14.2% (inactive)
[3]
  max response: 0.673% (inactive) and 2.82% (inactive)
[4]
  outcome: inactive

## CCN(CC)Cc1cc(Nc2ccnc3cc(Cl)ccc23)ccc1O
[1]; at 20 µM (top of the series), tumour line C
  activity, negative = cell killing: -18.3% (inactive)
[1]; tumour line A
  Potency: 12.6 µM (active)
[1]; tumour line D
  Potency: 14.1 µM (active)
[2]
  Potency: inactive

## O=C(Nc1cccc(C(F)(F)F)c1)c1cc(Br)cc(Br)c1O
[2]
  Potency: 2.51 µM (active)

## CC1(C)O[C@@H]2C[C@H]3[C@@H]4CCC5=CC(=O)C=C[C@]5(C)[C@H]4[C@@H](O)C[C@]3(C)[C@]2(C(=O)CO)O1
[1]; [6]
  activity, negative = cell killing: -5.55% (inactive)
[1]; at 46 µM (top of the series), tumour line A
  activity, negative = cell killing: -10.6% (inactive)
[1]; [8]
  activity, negative = cell killing: -10.7% (inactive)
[2]
  Potency: inactive

## C=C1CC[C@@H]2[C@](C)(CO)[C@H](O)CC[C@@]2(C)[C@@H]1C/C=C1/C(=O)OC[C@H]1O
[2]
  Potency: 25.1 µM (active)
[5]; HiBiT
  Potency: 12.5 µM (active)
[5]
  activity change, negative = inhibition: -7.87% (inactive)

## O=C1C(=O)c2ncccc2-c2cccnc21
[2]
  Potency: 0.562 µM (active)
